Bioassay records: PubChem BioAssay, National Center for Advancing Translational Sciences (NCATS)
Many of the other results were omitted from the sample, so hits are more common in it than they were.
Shiga inhibitor: Shiga toxin inhibition | AID 2315 | 290,000 tested, 9.2% active | Vero cells, Shiga toxin protein synthesis inhibition reporter | inhibition, % at 38.7 µM; in the data active = inhibition mostly above about 28%, no sharp cut-off; inactive = mostly below about 43%
Sm TGR block: blocks Schistosoma mansoni thioredoxin glutathione reductase. Q962Y6. purified TGR, DTNB reduction, TNB absorbance 405 nm. Potency, µM (top dose mostly 114 µM), hits mostly inhibitors. 360,000 tested, 3% active; also: nearly all actives have a fitted effect of over 60% in size
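First, TGR (20 nM dispensed) and NADPH were mixed with compound. Second, a 15 min room-temperature incubation followed. Third, further NADPH and then DTNB were added to start the reaction. Finally, TNB absorbance was monitored kinetically.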
LmPK inh: LmPK (Leishmania mexicana) enzyme inhibition. purified LmPK, Kinase-Glo ATP luminescence, 1 h. Potency, µM (doses to about 57.5 µM), hits mostly inhibitors. AID 1721. Q27686. 290,000 tested, 0.37% active
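ATP generated from ADP (0.1 mM) and PEP (0.5 mM) by 0.1 nM LmPK over 1 h at room temperature (pH 7.2 imidazole buffer) was detected by coupled luciferase luminescence. Values were normalized to uninhibited and no-enzyme wells.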
TbPYK inhibitor: inhibitors of Trypanosoma brucei pyruvate kinase; Q57TT1; TbPYK enzyme, Kinase-Glo Plus ATP luminescence, 45 min; Potency, µM (highest dose often 76.8 µM), usual class: inhibitors; 410,000 tested, 0.12% active; also: nearly all actives have a fitted effect of over 50% in size
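Luminescence from Kinase-Glo Plus, added after a 45-minute room-temperature reaction, served as the end-point read-out. The enzyme and substrate were preincubated with compound before ADP (130 uM final) initiated turnover. Concentration-effect curves came from normalized qHTS data.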
Giardia FBPA inh: blocks Giardia fructose-bisphosphate aldolase activity | A8B2U2 | purified Giardia FBPA | Potency, µM (highest dose often 59.6 µM), usual class: inhibitors | 290,000 tested, 0.71% active; also: nearly all actives have a fitted effect of over 55% in size
Target sequence (A8B2U2 whole entry, looked up): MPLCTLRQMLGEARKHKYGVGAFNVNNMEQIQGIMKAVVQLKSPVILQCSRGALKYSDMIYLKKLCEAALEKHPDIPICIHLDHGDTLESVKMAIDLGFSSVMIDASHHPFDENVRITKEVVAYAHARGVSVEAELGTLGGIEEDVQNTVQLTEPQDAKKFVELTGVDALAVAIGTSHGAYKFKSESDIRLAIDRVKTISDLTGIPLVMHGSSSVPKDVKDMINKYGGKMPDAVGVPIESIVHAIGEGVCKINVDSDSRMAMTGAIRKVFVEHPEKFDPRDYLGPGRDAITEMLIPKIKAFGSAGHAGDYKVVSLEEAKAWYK
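Giardia FBPA (40 nM reagent) was preincubated 10 min at RT with compound (up to 57.5 uM final), then substrate plus GAPDH/TPI/NAD/arsenate coupling system with diaphorase/resazurin was added; resorufin fluorescence (525/598 nm) was read after 20 min.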
Cycloheximide cs: counter-screen hit for Shiga toxin inhibitors, cycloheximide; AID 2314; 300,000 tested, 12% active; max response, %; cell reporter, cycloheximide protein synthesis inhibition counterscreen; in the data active = max response mostly above about 13%, no sharp cut-off; inactive = mostly below about 14%; also: read at 38.3 µM for the half of the compounds with a filed dose
Of the large screens only hits and unclear results are named; the others gave an inactive call. Unless noted, calls follow the shape of the dose curve; as a rule, active = well fitted curve in the direction sought with a large enough effect; inconclusive = small, poorly fitted or top-dose-only effect, or another doubt; inactive = no such curve, though single readings can be large; an effect the other way counts as inactive or inconclusive.

Cc1ccc(CN(C)C(=O)c2ccc(S(=O)(=O)N(C)c3ccccc3)cc2)o1	Sm TGR block 11µM, TbPYK inhibitor inconclusive (no result: Shiga inhibitor, LmPK inh, Giardia FBPA inh, Cycloheximide cs)
O=C1CNC(=S)N1Cc1cccc(Cl)c1	none
CCCC1Nc2ccc(C(=O)O)cc2C2C=CCC12 (stereo not drawn)	Sm TGR block 39.8µM
NC(=O)c1ccccc1NCC(=O)c1ccc(Cl)cc1	none
O=C(Nc1ccccc1N1CCCCC1)c1ccc(-c2ccc(Cl)cc2)o1	none
O=C(COC(=O)/C=C/c1ccc(Br)o1)NCCCN1CCCC1=O	Sm TGR block 32µM
O=C(NCc1ccc(Cl)c(Cl)c1)c1ccc2c(c1)OCO2	none (no result: Giardia FBPA inh)
CCOc1ccc(OCC(=O)Nc2ccc(OC)cc2[N+](=O)[O-])cc1	none (no result: Sm TGR block)
O=C(c1ccco1)N1CCC2(CCN(Cc3ccccc3)CC2)CC1	none (no result: Shiga inhibitor, Sm TGR block, LmPK inh, Cycloheximide cs)
CS(=O)(=O)c1ccc2nc(NC(=O)c3cccs3)sc2c1	LmPK inh 16µM
Cc1cc(C(=O)NC2CCCCC2)c(C)n1-c1ccc(F)cc1	Shiga inhibitor 77, Cycloheximide cs 46
Cc1cc(NC(=O)c2ccccc2)no1	Shiga inhibitor 73, Cycloheximide cs 51
CCOc1ccccc1/C=N/Nc1nc(C)cc(=O)[nH]1	none
CN(C)c1ccc(C2CC(c3cccc(NS(C)(=O)=O)c3)=NN2C(=O)c2ccccc2)cc1 (stereo not drawn)	none
COc1ccc2oc(C(=O)NCC3CCCO3)c(C)c2c1 (stereo not drawn)	Shiga inhibitor 98.2, Cycloheximide cs 64.9 (no result: Giardia FBPA inh)
CCOC(=O)c1c(C)[nH]c(C)c1S(=O)(=O)N1CCCC(C(=O)Nc2ccccc2OCC)C1 (stereo not drawn)	none (no result: Shiga inhibitor, LmPK inh, Giardia FBPA inh, Cycloheximide cs)
CC(=O)Nc1ccc(NS(=O)(=O)c2ccc3[nH]c4c(c3c2)CCCCC4)cc1	none (no result: Shiga inhibitor, LmPK inh, Giardia FBPA inh, Cycloheximide cs)
COc1ccccc1N1CCN(/N=C/c2cccc(OC)c2O)CC1	none (no result: Sm TGR block)
CCCCCSc1cc(OC)c(CCN(C)C)cc1OC	Cycloheximide cs 19.5
O=C(NCc1ccco1)c1cccc(S(=O)(=O)N2CCCC2)c1	Sm TGR block 50.1µM
Cc1cc(C)c(C#N)c(SCC(=O)Nc2ccccc2C(N)=O)n1	Shiga inhibitor 51.4, Cycloheximide cs 23.3
O=C(/C=C/c1ccco1)NCCCN1CCOCC1	Sm TGR block 11µM
C#Cc1ccc(CN2CCN(CCCc3ccccc3)C(CCO)C2)cc1 (stereo not drawn)	none (no result: Shiga inhibitor)
O=S(=O)(NC(=S)c1ccccc1)c1ccc(F)cc1	none
COc1ccc(CNC(=O)/C=C/c2ccco2)cc1OC	Sm TGR block 3.16µM
N#Cc1cccc(NC(=O)N2CCCC3(CCN(C(=O)c4cc(C(F)(F)F)cc(C(F)(F)F)c4)CC3)C2)c1	none (no result: Shiga inhibitor, Sm TGR block, LmPK inh, Cycloheximide cs)
Cc1ccc(NC(=O)COC(=O)c2ccccc2Nc2ccccc2)cc1	none
S=C(NCc1ccco1)Nc1ccc(Cl)c(Cl)c1	Cycloheximide cs 31
Cc1ccc(C)c(Cn2c(=O)n(-c3ccc(Cl)cc3)c(=O)c3c(C)c(C)sc32)c1	none (no result: Shiga inhibitor, LmPK inh, Giardia FBPA inh, Cycloheximide cs)
O=C(c1cc2ccccc2o1)c1cccs1	Shiga inhibitor 82, Cycloheximide cs 50
Cn1c(Cc2csc(N)n2)nnc1SCC(=O)NC1CCCCC1	Sm TGR block 40µM
CCCCS(=O)(=O)c1nc(-c2ccc(Br)cc2)cc(-c2ccccc2)c1C#N	none (no result: Shiga inhibitor, LmPK inh, Giardia FBPA inh, Cycloheximide cs)
O=C(COc1ccc(Cl)cc1)Nc1ccc2nc(SCC(=O)N3CCOCC3)sc2c1	none (no result: Shiga inhibitor, LmPK inh, Giardia FBPA inh, Cycloheximide cs)
CN(CC(=O)Nc1ccc2c(c1)OCCO2)S(=O)(=O)c1ccc(Br)s1	Cycloheximide cs 25
O=C(Cc1ccc(NC(=O)N2CCCCc3ccccc32)cc1)NCc1cccc(Br)c1	none (no result: Shiga inhibitor, LmPK inh, Giardia FBPA inh, Cycloheximide cs)
CCOc1ccc(NC(=O)COC(=O)C2(C)CC2(Cl)Cl)c([N+](=O)[O-])c1 (stereo not drawn)	Shiga inhibitor 45.1, Cycloheximide cs 18.4
CC1=C(C(=O)N2CCOCC2)CC(CC(=O)NCCCCc2ccccc2)C(=O)N1Cc1ccc(F)cc1 (stereo not drawn)	none (no result: Shiga inhibitor, Sm TGR block, LmPK inh, Giardia FBPA inh, Cycloheximide cs)
COc1ccc(-c2cc(C(=O)NC3=NCCS3)c3ccccc3n2)cc1OC	Cycloheximide cs 26.8
C[C@@H]1CN([C@@H](C)CO)C(=O)c2cc(Br)cnc2O[C@@H]1CN(C)Cc1ccc(Oc2ccccc2)cc1	none (no result: Shiga inhibitor, Sm TGR block, LmPK inh, Giardia FBPA inh, Cycloheximide cs)
CC(=O)c1cccc(N(CC(=O)Nc2ccc(F)cc2F)S(C)(=O)=O)c1	Shiga inhibitor 51, Cycloheximide cs 30
